# Results: PubChem BioAssay (NCATS)
# “And” between values parts separate entries of the source, which are not always exact repeats. Equal entries are not always repeated. Records with an inconclusive call do not appear. A call without a number means that no potency is given here. A structure can be active in one record and inactive in another. The source made the active and inactive calls. Unless noted, calls come from the whole dose curve.
# Tests used:
# [1] = target: Androgen receptor (Homo sapiens) (UniProt P10275); assay: qHTS assay for small molecule agonists of androgen receptor signaling (AID 588515; active = well fitted curve in the direction sought with a large enough effect in the signal ratio, with a control signal flat; the % refers to the signal ratio); conditions: AR-UAS-bla HEK293, beta-lactamase ratio, agonist 16 h; stronger effect = higher value
# Procedure, shortened: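 EC50 and efficacy came from Hill fits of titrations (up to 92 uM) normalized to 30 nM R1881 as 100% and DMSO as 0%. Compound exposure was 16 h at 37 C on AR-UAS-bla HEK293 cells, with a 405/460/530 nm CCF4 fluorescence read.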
# [2] = target: Androgen receptor (Homo sapiens) (UniProt P10275); assay: qHTS assay for small molecule antagonists of androgen receptor signaling (AID 588516; active = well fitted curve in the direction sought with a large enough effect in the signal ratio, with a control signal flat, not every such curve was filed as active; the % refers to the signal ratio; note: potency is the fitted concentration of half-maximal effect)
# Procedure, shortened: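 AR-UAS-bla-GripTite HEK 293 cells (2000/well, 5 h at 37 C) received compound titrations, then R1881 at 10 nM final; after 16 h at 37 C, CCF4 dye 2 h RT, beta-lactamase fluorescence read; IC50 from Hill fits.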
# [3] = target: Bile acid receptor (Homo sapiens) (UniProt Q96RI1); assay: qHTS assay for small molecule antagonists of farnesoid X receptor signaling (AID 588526)
# Procedure, shortened: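 Concentration-response titrations were fitted to the Hill equation for half-maximal inhibition and maximal response, with data normalised to 50 uM chenodeoxycholic acid and DMSO control wells. Cells: FXR-UAS-bla HEK293T, dialyzed FBS.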
# [4] = target: Peroxisome proliferator-activated receptor delta (Homo sapiens) (UniProt Q03181); assay: qHTS assay for small molecule agonists of peroxisome proliferator-activated receptor delta signaling (AID 588534)
# Procedure, shortened: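 Cells carrying a PPAR-delta beta-lactamase reporter were treated with compounds for 18 h at 37 °C in agonist mode. CCF4 fluorescence was read after 2 h; EC50 and efficacy from Hill fits.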
# [5] = qHTS assay for small molecule antagonists of peroxisome proliferator-activated receptor delta signaling (AID 588535; active = well fitted inhibition curve with a large enough effect in the signal ratio, with a control signal flat, not every such curve was filed as active; the % refers to the signal ratio;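 for max response: cells co-treated with a PPAR-delta agonist as stimulator during compound exposure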); conditions: HEK293T PPARd-UAS-bla, beta-lactamase FRET ratio, 18 h; 460 nm channel
# Procedure, shortened: (§1)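 Reporter: UAS-bla under PPAR-delta response element, HEK293T host. Medium: 2% charcoal/dextran FBS. Dosing: titration, 18 hrs, 37 C. Detection: CCF4, 2 hrs RT, 405 ex/460 and 530 em.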
# [6] = target: Peroxisome proliferator-activated receptor delta (Homo sapiens) (UniProt Q03181); assay: as above
# Procedure, shortened: as §1
# [7] = target: Peroxisome proliferator-activated receptor gamma (Homo sapiens) (UniProt P37231); assay: qHTS assay for small molecule agonists of peroxisome proliferator-activated receptor gamma signaling (AID 588536; active = well fitted curve in the direction sought with a large enough effect in the signal ratio, with a control signal flat, not every such curve was filed as active; the % refers to the signal ratio)
# Procedure, shortened: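 Test agents, titrated, stimulated HEK293 UAS-bla cells overnight (16 h, 37 C). Substrate CCF4 was then added for two hours at room temperature before fluorescence reading.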
# [8] = target: Peroxisome proliferator-activated receptor gamma (Homo sapiens) (UniProt P37231); assay: qHTS assay for small molecule antagonists of peroxisome proliferator-activated receptor gamma signaling (AID 588537; active = well fitted inhibition curve with a large enough effect in the signal ratio, with a control signal flat, not every such curve was filed as active; the % refers to the signal ratio;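 note: reporter cells co-stimulated with 50 nM rosiglitazone agonist during compound treatment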)
# Procedure, shortened: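 We seeded GeneBLAzer HEK293 reporter cells at 3000 per well, allowed 6-6.5 h attachment at 37 C, then co-treated with test compound titrations and 50 nM rosiglitazone overnight (16 h). Inhibition was quantified from 460/530 nm emission ratios.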
# [9] = target: Vitamin D3 receptor (Homo sapiens) (UniProt P11473); assay: qHTS assay for small molecule antagonists of vitamin D receptor signaling (AID 588541);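 note: receptor activated by calcitriol during compound treatment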
# Procedure, shortened: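 VDR-UAS-bla HEK293T cells (2000/well, 2% charcoal-stripped FBS) were treated with titrated compounds plus 1-alpha,25-dihydroxyvitamin D3 (50 nM or 3 nM final) for 16 h at 37 C. CCF4 beta-lactamase fluorescence was read; Hill fits gave IC50.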
# [10] = target: Vitamin D3 receptor (Homo sapiens) (UniProt P11473); assay: qHTS assay for small molecule agonists of vitamin D receptor signaling (AID 588543)
# Procedure, shortened: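 GeneBLAzer VDR-UAS-bla HEK293T cells in 2% charcoal-stripped FBS medium were dosed with compound titrations for 16 h at 37 °C; CCF4 β-lactamase readout (405 nm ex, 460/530 nm em). EC50 and efficacy from Hill fits, normalized to 50 nM calcitriol (100%) and DMSO (0%).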
# [11] = target: Thyroid hormone receptor beta (Homo sapiens) (UniProt P10828); assay: qHTS assay for small molecule agonists of thyroid hormone receptor beta signaling (AID 588545)
# Procedure, shortened: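 HEK 293 TR-UAS-bla; agonist mode; 18 hrs, 37 C; CCF4, ex 405/em 460 and 530 nm; norm. T3 10 nM = 100%, DMSO = 0%; Hill fit → EC50, efficacy.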
# [12] = qHTS assay for small molecule antagonists of retinoid X receptor alpha signaling (AID 588546; active = well fitted inhibition curve with a large enough effect in the signal ratio, with a control signal flat, not every such curve was filed as active; the % refers to the signal ratio;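 note: cells stimulated with 9-cis-retinoic acid as agonist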); conditions: HEK293T RXRa-UAS-bla, beta-lactamase ratio, antagonist mode; measured here: W530 green channel, cytotoxicity proxy
# Procedure, shortened: (§2)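 Beta-lactamase reporter inhibition, read as CCF4 fluorescence ratio (ex 405, em 460/530 nm) after 2 h at RT. HEK293T UAS-bla cells, 2500/well, were stimulated with 9-cis-RA at 500 or 100 nM final alongside test compound for 18 h at 37 C.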
# [13] = target: Retinoic acid receptor RXR-alpha (Homo sapiens) (UniProt P19793); assay: as above; conditions: HEK293T RXRa-UAS-bla, beta-lactamase ratio, antagonist mode
# Procedure, shortened: as §2
# [14] = target: Thyroid hormone receptor beta (Homo sapiens) (UniProt P10828); assay: qHTS assay for small molecule antagonists of thyroid hormone receptor beta signaling (AID 588547; active = well fitted inhibition curve with a large enough effect in the signal ratio, with a control signal flat, not every such curve was filed as active; the % refers to the signal ratio;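 note: cells stimulated with 0.4 nM T3 agonist during compound exposure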); conditions: TR-UAS-bla HEK293, beta-lactamase ratio, antagonist mode, 18 h
# Procedure, shortened: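 TR-UAS-bla GripTite HEK293 cells in 2% charcoal/dextran FBS medium were preincubated 4 h at 37 C, given compound (0.59 nM to 92 uM) plus 0.4 nM T3 (final) for 18 h, then CCF4 for 2 h at RT; Hill fit gave IC50.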
# [15] = qHTS assay for small molecule agonists of the antioxidant response element (ARE) signaling pathway (AID 651741; active = well fitted activation curve with a large enough effect in the signal ratio; the % refers to the signal ratio; note: potency is the fitted concentration of half-maximal effect)
# Procedure, shortened: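 Compounds in DMSO are pinned onto HepG2 ARE-bla cells (2,000/well) that were preincubated 5 h; plates stay 16 h at 37 C, then beta-lactamase activity is detected with LiveBLAzer B/G substrate by fluorescence.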
# [16] = qHTS assay for small molecule activators of the p53 signaling pathway (AID 651743; active = well fitted activation curve with a large enough effect in the signal ratio, not every such curve was filed as active; the % refers to the signal ratio); conditions: HCT-116 p53RE-bla, beta-lactamase FRET ratio, 16 h; activation: stronger effect = higher value
# Procedure, shortened: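 Cell-based beta-lactamase reporter (p53 response elements, HCT-116 background). After a 5-hour preincubation, cells received compound for 16 hours at 37 C; substrate development ran 2 hours at room temperature.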
# [17] = qHTS assay for small molecule activators of the nuclear factor-kappa B (NF-kB) signaling pathway (AID 651749; active = well fitted activation curve with a large enough effect in the signal ratio; the % refers to the signal ratio); conditions: NF-kB-bla ME-180 cells, beta-lactamase FRET ratio, 16 h; activation: stronger effect = higher value
# Procedure, shortened: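 Screening used 2,000 ME-180 reporter cells per well exposed to pinned compound (23 nL) or DMSO; after 16 hr at 37C, beta-lactamase expression under NF-kB control was assessed through FRET.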
# [18] = qHTS assay for environmental chemicals that activate the Aryl hydrocarbon Receptor (AhR) signaling pathway (AID 651777; active = well fitted curve in the direction sought with a large enough effect; an effect the other way counts as inactive or inconclusive; note: nearly all actives have a fitted effect of over 15% in size); conditions: 1A2-DRE human hepatoma cells, luciferase, 24 h; activation: stronger effect = higher value
# Procedure, shortened: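 Quantitative HTS in stably transfected human liver-derived cells whose luciferase gene sits downstream of the CYP1A2 promoter and dioxin response element. After 24 hr exposure at 37 C, One-Glo luminescence was measured.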
# [19] = target: Peroxisome proliferator-activated receptor alpha (Homo sapiens) (UniProt Q07869); assay: qHTS assay for small molecule agonists of the peroxisome proliferator-activated receptor alpha (PPARalpha) signaling pathway (AID 651778; active = well fitted curve in the direction sought with a large enough effect; an effect the other way counts as inactive or inconclusive); conditions: PathHunter PPARalpha complementation, chemiluminescence, 6 h; stronger effect = higher value
# Procedure, shortened: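 Cells plated at 2,000/well and held overnight at 37 C, 5% CO2, then compound added by pin tool for 6 hr; after PathHunter detection reagent and 60 min at room temperature, chemiluminescence from enzyme complementation was read.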
# [20] = qHTS assay for small molecule agonists of the antioxidant response element (ARE) signaling pathway measured by Nrf2-dependant transcriptional activity - cell viability counter screen (AID 720653; active = well fitted curve in the direction sought with a large enough effect in the repeat runs; an effect the other way counts as inactive or inconclusive); conditions: ARE-bla HepG2 viability, CellTiter-Glo ATP luminescence, 16 h; stronger effect = lower value
# Procedure, shortened: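 ARE-bla HepG2 cells (2,000/well) rested 5 hrs at 37C/5% CO2, then exposed to compounds in DMSO for 16 hrs. Viability was read in the same wells as intracellular ATP by luminescence, 30 min at room temperature after reagent addition.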
# [21] = qHTS assay for cell viability of HEK293 cells (AID 743288; active = well fitted curve in the direction sought with a large enough effect; an effect the other way counts as inactive or inconclusive; note: nearly all actives have a fitted effect of over 50% in size); conditions: ATP luminescence (CellTiter-Glo), 18 h; max response: stronger effect = lower value
# Procedure, shortened: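 Parental HEK293 cells were seeded at 2,000 cells/well, rested at least 5 h at 37 C, then exposed to compounds in DMSO for 18 h at 37 C. Viability was read as ATP-dependent luciferase luminescence after 30 min at room temperature.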
# [22] = qHTS assay for cell viability of the p53RE-bla HCT-116 cell line (AID 743292; active = well fitted curve in the direction sought with a large enough effect; an effect the other way counts as inactive or inconclusive; note: nearly all actives have a fitted effect of over 55% in size)
# Procedure, shortened: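 Viability of compound-treated p53RE-bla HCT-116 cells is taken from ATP-dependent luciferase luminescence. Treatment lasts 16 h at 37 C after a 5 h settling period; detection follows 30 min at room temperature.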
# [23] = Primary qHTS for Huh7 cytotoxicity: counterscreen for inhibitors of MERS-S pseudotyped particle cell entry (AID 1479147); conditions: outcome: dose series up to 57.1 µM unless noted
# [24] = Primary qHTS for inhibitors of MERS-S pseudo-typed particle cell entry (AID 1479149); conditions: outcome: dose series up to 57.1 µM unless noted; note: nearly all actives have a fitted effect of over 60% in size
# [25] = Primary qHTS for Vero E6 cytotoxicity: counterscreen for inhibitors of SARS-S pseudo-typed particle cell entry (AID 1479150); conditions: outcome: dose series up to 57.1 µM unless noted
# [26] = Cytotoxicity counterscreen for inhibitors of SARS-CoV-2 cell entry (AID 1645845); conditions: outcome: dose series up to 57.1 µM unless noted; note: nearly all actives have a fitted effect of over 50% in size
# Procedure, shortened: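 Expi293F/hACE2 cells seeded overnight; cpd pin-transferred in DMSO, 1 h preincubation, + media, 48 h 37 C 5% CO2; ATPLite 1step luminescence; normalized to cells and no cells.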
# [27] = Primary qHTS to identify inhibitors of SARS-CoV-2 cell entry (AID 1645846); conditions: SARS-CoV-2 pseudovirus cell entry assay, luminescence; activity change, negative = inhibition: at 57.1 µM (top of the series) unless noted; note: nearly all actives have a fitted effect of over 45% in size; note: potency is the fitted concentration of half-maximal effect
# Procedure, shortened: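 Luminescence readout (Bright-Glo luciferase) 48 h after pseudoparticle addition. HEK293-ACE2 cells, 1500/well; compound pre-incubation 1 h; Normalized to spike PP and bald PP.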
# [28] = target: Glutathione peroxidase 1 (Homo sapiens) (UniProt P07203); assay: Primary qHTS Assay for Inhibitors of Recombinant Selenoprotein Glutathione Peroxidase 1 (GPX1) (AID 1845191; active = well fitted curve in the direction sought with a large enough effect; an effect the other way counts as inactive or inconclusive; note: nearly all actives have a fitted effect of over 65% in size)
# Procedure, shortened: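 Recombinant GPX1 (10 nM final) was preincubated with compound for 30 min at room temperature, then reacted with 1 mM GSH, 0.5 mM CHP, 0.5 mM NADPH and 100 nM glutathione reductase; NADPH fluorescence (340/450 nm) was read at 0 and 15 min.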
# [29] = target: Phospholipid hydroperoxide glutathione peroxidase GPX4 (Homo sapiens) (UniProt P36969); assay: Primary qHTS Assay for Inhibitors of Recombinant Selenoprotein Glutathione Peroxidase 4 (GPX4) (AID 1845192; active = well fitted curve in the direction sought with a large enough effect; an effect the other way counts as inactive or inconclusive; note: nearly all actives have a fitted effect of over 65% in size)
# Procedure, shortened: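 GR-coupled readout: 100 nM GR, 1 mM GSH, 0.5 mM NADPH; NADPH fluorescence (ex 340/em 450 nm) read at t=0 and after 15 min RT. GPX4 200 nM, preincubated 30 min with compound; substrate 0.5 mM CHP.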
# [30] = VSVG counterscreen qHTS to identify inhibitors of SARS-CoV-2 cell entry (AID 1645847); note: potency is the fitted concentration of half-maximal effect; nearly all actives have a fitted effect of over 65% in size
# Procedure, shortened: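 HEK293-ACE2 cells (Expi293F stably expressing human ACE2) were pretreated with compound for 1 h at 37 °C, then infected with MLV-based VSV-G pseudotyped particles for 48 h. Luciferase luminescence was normalized to VSV-G PP and bald PP wells.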
# Chain of Peroxisome proliferator-activated receptor delta (Homo sapiens) (Q03181 whole entry, looked up): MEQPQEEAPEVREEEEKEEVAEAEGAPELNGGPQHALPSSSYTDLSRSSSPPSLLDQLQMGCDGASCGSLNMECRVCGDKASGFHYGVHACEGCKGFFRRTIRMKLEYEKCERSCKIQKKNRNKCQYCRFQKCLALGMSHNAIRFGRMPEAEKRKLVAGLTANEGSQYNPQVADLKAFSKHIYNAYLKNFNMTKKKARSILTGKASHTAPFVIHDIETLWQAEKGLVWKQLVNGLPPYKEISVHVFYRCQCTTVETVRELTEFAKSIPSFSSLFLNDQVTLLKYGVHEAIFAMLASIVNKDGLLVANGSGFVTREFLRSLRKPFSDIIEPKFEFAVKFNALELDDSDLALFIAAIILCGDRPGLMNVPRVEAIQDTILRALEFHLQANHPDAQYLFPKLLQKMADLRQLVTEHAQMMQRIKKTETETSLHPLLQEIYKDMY
# Chain of Peroxisome proliferator-activated receptor gamma (Homo sapiens) (P37231 whole entry, looked up): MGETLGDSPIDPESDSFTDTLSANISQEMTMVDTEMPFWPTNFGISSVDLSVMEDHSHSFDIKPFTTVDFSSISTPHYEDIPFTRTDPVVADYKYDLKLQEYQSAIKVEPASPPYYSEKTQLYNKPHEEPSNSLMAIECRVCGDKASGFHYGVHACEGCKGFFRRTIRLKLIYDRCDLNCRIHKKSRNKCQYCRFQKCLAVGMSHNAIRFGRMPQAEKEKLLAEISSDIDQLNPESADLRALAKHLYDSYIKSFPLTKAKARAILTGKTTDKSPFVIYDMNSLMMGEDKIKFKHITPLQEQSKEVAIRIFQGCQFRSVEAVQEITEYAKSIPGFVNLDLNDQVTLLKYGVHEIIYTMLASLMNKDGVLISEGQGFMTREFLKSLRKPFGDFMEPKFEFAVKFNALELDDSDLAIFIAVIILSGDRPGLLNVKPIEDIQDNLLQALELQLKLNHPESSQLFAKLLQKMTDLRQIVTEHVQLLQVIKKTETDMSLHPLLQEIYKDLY
# Chain of Androgen receptor (Homo sapiens) (P10275 whole entry, looked up): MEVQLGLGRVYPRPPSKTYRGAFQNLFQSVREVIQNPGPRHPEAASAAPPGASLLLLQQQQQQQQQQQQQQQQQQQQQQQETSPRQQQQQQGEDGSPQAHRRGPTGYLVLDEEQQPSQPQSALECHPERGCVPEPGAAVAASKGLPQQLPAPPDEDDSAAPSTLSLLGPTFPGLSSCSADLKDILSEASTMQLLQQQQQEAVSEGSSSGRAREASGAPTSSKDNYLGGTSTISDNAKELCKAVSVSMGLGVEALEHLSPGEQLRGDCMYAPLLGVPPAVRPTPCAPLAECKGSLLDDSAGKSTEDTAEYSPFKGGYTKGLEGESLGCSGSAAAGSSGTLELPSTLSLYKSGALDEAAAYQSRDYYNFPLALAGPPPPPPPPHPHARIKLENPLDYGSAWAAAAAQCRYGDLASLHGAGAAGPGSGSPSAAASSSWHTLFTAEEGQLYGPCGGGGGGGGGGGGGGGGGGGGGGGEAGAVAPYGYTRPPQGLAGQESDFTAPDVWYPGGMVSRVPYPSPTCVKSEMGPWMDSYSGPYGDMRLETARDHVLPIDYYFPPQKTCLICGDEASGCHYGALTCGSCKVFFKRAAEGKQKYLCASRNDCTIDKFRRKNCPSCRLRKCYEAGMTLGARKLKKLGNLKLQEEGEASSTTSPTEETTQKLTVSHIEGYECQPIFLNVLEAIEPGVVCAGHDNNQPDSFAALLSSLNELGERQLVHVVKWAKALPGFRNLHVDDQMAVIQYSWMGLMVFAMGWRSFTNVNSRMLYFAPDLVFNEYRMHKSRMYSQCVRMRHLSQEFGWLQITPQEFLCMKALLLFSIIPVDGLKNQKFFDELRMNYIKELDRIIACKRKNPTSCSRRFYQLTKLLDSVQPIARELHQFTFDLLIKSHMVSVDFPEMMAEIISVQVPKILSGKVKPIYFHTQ
# Chain of Vitamin D3 receptor (Homo sapiens) (P11473 whole entry, looked up): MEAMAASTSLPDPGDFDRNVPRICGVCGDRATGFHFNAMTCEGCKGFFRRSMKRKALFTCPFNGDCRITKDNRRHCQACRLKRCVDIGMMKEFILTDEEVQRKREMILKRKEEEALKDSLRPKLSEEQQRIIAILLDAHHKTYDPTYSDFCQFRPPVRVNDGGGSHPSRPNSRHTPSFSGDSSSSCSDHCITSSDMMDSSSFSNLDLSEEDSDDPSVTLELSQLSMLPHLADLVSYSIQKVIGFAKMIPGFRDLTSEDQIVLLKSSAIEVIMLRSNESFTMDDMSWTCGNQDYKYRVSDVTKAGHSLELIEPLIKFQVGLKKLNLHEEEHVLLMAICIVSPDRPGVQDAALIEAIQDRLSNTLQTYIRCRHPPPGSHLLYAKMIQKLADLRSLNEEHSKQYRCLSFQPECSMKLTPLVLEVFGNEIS
# Chain of Thyroid hormone receptor beta (Homo sapiens) (P10828 whole entry, looked up): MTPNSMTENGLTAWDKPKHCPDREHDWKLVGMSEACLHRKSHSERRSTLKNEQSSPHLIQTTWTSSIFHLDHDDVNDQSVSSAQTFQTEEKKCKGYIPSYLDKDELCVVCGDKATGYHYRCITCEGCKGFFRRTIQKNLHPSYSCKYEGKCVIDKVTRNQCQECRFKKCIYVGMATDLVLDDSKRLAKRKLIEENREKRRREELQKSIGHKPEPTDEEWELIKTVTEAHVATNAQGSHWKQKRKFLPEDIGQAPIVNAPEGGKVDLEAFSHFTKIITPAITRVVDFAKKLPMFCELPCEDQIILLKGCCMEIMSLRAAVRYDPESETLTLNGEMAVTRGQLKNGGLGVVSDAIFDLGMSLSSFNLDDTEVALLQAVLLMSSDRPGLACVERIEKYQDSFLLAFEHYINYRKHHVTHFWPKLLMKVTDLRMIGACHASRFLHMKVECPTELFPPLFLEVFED
# Chain of Bile acid receptor (Homo sapiens) (Q96RI1 whole entry, looked up): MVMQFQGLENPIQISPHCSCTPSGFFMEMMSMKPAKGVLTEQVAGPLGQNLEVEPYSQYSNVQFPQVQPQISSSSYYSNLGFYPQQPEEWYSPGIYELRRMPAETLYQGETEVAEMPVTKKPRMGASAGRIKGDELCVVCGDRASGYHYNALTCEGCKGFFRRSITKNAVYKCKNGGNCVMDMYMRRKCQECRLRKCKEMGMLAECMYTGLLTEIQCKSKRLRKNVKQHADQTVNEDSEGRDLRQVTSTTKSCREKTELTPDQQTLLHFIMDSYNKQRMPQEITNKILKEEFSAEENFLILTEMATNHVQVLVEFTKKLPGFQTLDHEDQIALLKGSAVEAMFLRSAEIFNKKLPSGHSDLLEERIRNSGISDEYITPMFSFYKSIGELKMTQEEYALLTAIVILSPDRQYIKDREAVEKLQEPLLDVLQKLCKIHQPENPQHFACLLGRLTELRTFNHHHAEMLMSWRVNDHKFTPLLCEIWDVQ
# Chain of Peroxisome proliferator-activated receptor alpha (Homo sapiens) (Q07869 whole entry, looked up): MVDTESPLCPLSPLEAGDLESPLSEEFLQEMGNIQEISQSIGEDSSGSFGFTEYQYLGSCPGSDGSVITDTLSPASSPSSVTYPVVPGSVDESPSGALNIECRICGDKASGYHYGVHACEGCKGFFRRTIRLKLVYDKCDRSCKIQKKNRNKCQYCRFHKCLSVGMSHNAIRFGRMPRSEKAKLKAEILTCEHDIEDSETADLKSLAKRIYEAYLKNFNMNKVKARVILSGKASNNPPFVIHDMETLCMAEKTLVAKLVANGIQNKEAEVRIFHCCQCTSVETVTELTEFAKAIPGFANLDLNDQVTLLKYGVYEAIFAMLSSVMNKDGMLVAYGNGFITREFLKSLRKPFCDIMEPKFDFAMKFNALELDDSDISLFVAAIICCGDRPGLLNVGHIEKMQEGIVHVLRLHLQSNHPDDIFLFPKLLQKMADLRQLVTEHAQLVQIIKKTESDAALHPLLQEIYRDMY
# Chain of Retinoic acid receptor RXR-alpha (Homo sapiens) (P19793 whole entry, looked up): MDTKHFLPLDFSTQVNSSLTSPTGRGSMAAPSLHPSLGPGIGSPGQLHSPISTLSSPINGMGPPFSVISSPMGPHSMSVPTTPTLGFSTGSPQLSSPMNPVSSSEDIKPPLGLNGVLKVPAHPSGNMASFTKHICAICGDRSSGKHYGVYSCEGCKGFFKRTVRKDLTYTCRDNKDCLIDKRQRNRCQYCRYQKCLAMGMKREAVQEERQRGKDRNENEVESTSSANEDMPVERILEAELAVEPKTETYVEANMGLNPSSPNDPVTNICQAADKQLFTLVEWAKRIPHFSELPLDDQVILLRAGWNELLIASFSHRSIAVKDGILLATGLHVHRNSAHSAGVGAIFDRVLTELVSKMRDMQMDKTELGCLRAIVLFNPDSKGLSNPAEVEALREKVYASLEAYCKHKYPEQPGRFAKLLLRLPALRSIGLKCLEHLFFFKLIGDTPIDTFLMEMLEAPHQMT
# Chain of Phospholipid hydroperoxide glutathione peroxidase GPX4 (Homo sapiens) (P36969 whole entry, looked up): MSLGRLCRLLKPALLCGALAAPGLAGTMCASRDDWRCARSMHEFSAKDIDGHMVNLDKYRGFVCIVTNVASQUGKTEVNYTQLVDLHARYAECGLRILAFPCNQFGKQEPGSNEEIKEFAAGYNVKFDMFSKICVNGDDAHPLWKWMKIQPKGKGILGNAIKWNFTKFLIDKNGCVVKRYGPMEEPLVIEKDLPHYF
# Chain of Glutathione peroxidase 1 (Homo sapiens) (P07203 whole entry, looked up): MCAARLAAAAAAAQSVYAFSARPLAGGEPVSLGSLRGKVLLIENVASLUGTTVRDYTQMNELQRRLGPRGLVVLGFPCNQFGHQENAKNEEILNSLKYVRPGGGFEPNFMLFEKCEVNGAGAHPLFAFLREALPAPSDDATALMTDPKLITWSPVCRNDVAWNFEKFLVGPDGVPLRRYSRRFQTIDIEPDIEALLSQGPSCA
compound,measurement,setting,value
CC(COc1ccc(Oc2ccccc2)cc1)Oc1ccccn1 (stereo not given),activation,[1],-2.33% (inactive)
same,Potency,[2],inactive and 39.8 µM (active)
same,outcome,[3],inactive
same,outcome,[4],inactive
same,max response,[5],11.7% and -13.8%
same,Potency,[6],inactive
same,outcome,[7],inactive
same,Potency,[8],inactive
same,outcome,[9],inactive
same,outcome,[10],inactive
same,outcome,[11],inactive
same,max response,[12],-19.9% and -8.14%
same,max response,[13],-8.09% (inactive) and -10.1% (inactive)
same,activity change % (negative = inhibition),[14],4.1% (inactive) and -8.02% (inactive)
same,Potency,[15],48.6 µM (active) and 27.3 µM (active)
same,activation,[16],-3.04% (inactive) and -2.31% (inactive)
same,activation,[17],-1.12% (inactive) and 0.467% (inactive)
same,activation,[18],13% (inactive)
same,max response,[19],-1.27% (inactive) and -0.944% (inactive)
same,max response,[20],2.4% (inactive) and -4.17% (inactive)
same,max response,[21],-1.69% (inactive) and -16.3% (inactive)
same,Potency,[22],inactive
same,Potency,[23],inactive
same,Potency,[24],inactive
same,Potency,[25],inactive
same,Potency,[26],inactive
same,"activity change, negative = inhibition",[27],-5.43%
same,Potency,[28],inactive
same,Potency,[29],inactive
C/C(=C\c1csc(C)n1)[C@@H]1C[C@@H]2O[C@]2(C)CCC[C@H](C)[C@H](O)[C@@H](C)C(=O)C(C)(C)[C@@H](O)CC(=O)N1,Potency,[23],inactive
same,Potency,[24],inactive
same,Potency,[25],inactive
same,Potency,[26],inactive
same,Potency,[27],2820 nM (active)
same,Potency,[30],152 nM (active)
CCCC1CC(C(=O)NC(C(C)Cl)C2OC(SC)C(OP(=O)(O)O)C(O)C2O)N(C)C1 (stereo not given),Potency,[23],inactive
same,Potency,[24],inactive
same,Potency,[25],inactive
same,Potency,[26],inactive
same,"activity change, negative = inhibition",[27],-28.7% [at 27.1 µM]
